For experiment [1] the following is noted: Ebola virus entry assay, blue channel fluorescence.
The conditions of experiment [2]: Ebola virus entry assay, green fluorescence channel.
The conditions of experiment [3]: Ebola virus entry assay, ratio channel readout.
The nature of experiment [4]: qHTS Assay for Identifying Gametocytocidal Compounds (AID 743244; active = well fitted curve in the direction sought with a large enough effect;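 also: % is scaled to controls: 0 for no effect and ±100 for the full control effect; actives lower the fluorescent signal which means gametocytes are killed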). Conditions: P. falciparum 3D7 stage III-V gametocytes, alamarBlue, 72 h; max response: stronger effect = lower value. The essentials:
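Late gametocytes (III–V), P. falciparum 3D7; 72 h drug, then 24 h alamarBlue; resazurin reduction read by fluorescence.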
Background: Quantitative high-throughput screening tests each substance at several concentrations.

Experiment [5] is described as follows: qHTS profiling of the MIPE4 collection as inhibitors of Plasmodium falciparum (3D7) proliferation (AID 743344; call rule not given here;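 also: scaled between DMSO vehicle wells and 0.29 µM artemisinin as full inhibition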). Conditions: P. falciparum 3D7 in erythrocytes, SYBR Green DNA fluorescence, 72 h; at 28.5 µM (top of the series) unless noted. The essentials: (§1)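 Parasite DNA was quantified by SYBR Green I fluorescence (ex 485, em 535 nm) after overnight lysis in saponin/Triton buffer at room temperature. Cultures at 0.3% parasitemia and 2.5% hematocrit were first exposed to compound for 72 h at 37 C; signals were normalised to artemisinin (0.29 uM) and vehicle wells.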

Experiment [6] in a line: qHTS profiling of the MIPE4 collection as inhibitors of Plasmodium falciparum (DD2) proliferation (AID 743345; call rule not given here). Conditions: P. falciparum Dd2 in erythrocytes, SYBR Green DNA, 72 h; at 28.5 µM (top of the series) unless noted. The essentials: as §1
A short description of experiment [7]: qHTS profiling of the MIPE4 collection as inhibitors of Plasmodium falciparum (DD2) proliferation (Rep 2) (AID 743346; call rule not given here). The conditions noted are these: P. falciparum Dd2 in erythrocytes, SYBR Green DNA, 72 h; at 28.5 µM (top of the series) unless noted. The essentials:
as §1

Structures are written as SMILES. Where “and” joins values, the source holds several entries; their conditions need not be identical. Equal entries are not always repeated. Results filed as inconclusive are left out. For part of these data: Results with a measured potency or affinity are listed apart. Calls of active or inactive are those of the source. Unless noted, calls follow the shape of the full dose curve.

Consider `CO/N=C(\C(=O)N[C@@H]1C(=O)N2C(C(=O)O)=C(COC(C)=O)CS[C@H]12)c1csc(N)n1` (stereo in doubt), for which the call in experiment [1], in experiment [2] and in experiment [3] was inactive.
In the case of `C=CC1=C(C(=O)O)N2C(=O)[C@@H](NC(=O)/C(=N\O)c3csc(N)n3)[C@H]2SC1` (stereo in doubt), the compound was classed as inactive in experiment [1], in experiment [2] and in experiment [3].
Turning to `O=C(N[C@H](CO)[C@H](O)c1ccc([N+](=O)[O-])cc1)C(Cl)Cl`, the compound was classed as inactive in experiment [1], in experiment [2] and in experiment [3].
`CCOC(=O)[C@H](CCc1ccccc1)N[C@H]1CCCN2CCC[C@@H](C(=O)O)N2C1=O`: the call in experiment [1], in experiment [2] and in experiment [3] was inactive.
As a reminder, the AC50 is the concentration at which the activity in the assay is half-maximal. In the case of `COc1cccc2c1C(=O)c1c(O)c3c(c(O)c1C2=O)C[C@@](O)(C(=O)CO)C[C@@H]3O[C@H]1C[C@H](N)[C@@H](O)[C@H](C)O1`, the AC50 in experiment [1] was 7.94 µM (active). The call in experiment [2] and in experiment [3] was inactive.
As for `CCCCC(C)(O)C/C=C/[C@H]1[C@H](O)CC(=O)[C@@H]1CCCCCCC(=O)OC` (stereo partly drawn), the result in experiment [1], in experiment [2] and in experiment [3] was inactive.
On to `C=C1C(=C/C=C2\CCC[C@]3(C)[C@@H]([C@H](C)CCCC(C)(C)O)CC[C@@H]23)C[C@@H](O)C[C@@H]1O`, for which the call in experiment [1], in experiment [2] and in experiment [3] was inactive.
For the compound `CC(NC(C)(C)C)C(=O)c1cccc(Cl)c1` (stereo not drawn), in experiment [4], the max response was -0.241% (inactive) and 10.5% (inactive).
On to `CC(C)N(CCC(C(N)=O)(c1ccccc1)c1ccccn1)C(C)C` (stereo not drawn), for which the max response in experiment [4] was 11.9% (inactive) and -6.08% (inactive) and 19.7% (inactive).
On to `Cc1nnc2n1-c1ccc(Cl)cc1C(c1ccccc1Cl)=NC2`, for which the max response in experiment [4] was -0.695% (inactive). The compound was classed as inactive in experiment [1], in experiment [2] and in experiment [3].
Consider `Nc1ccn(C[C@@H](CO)OCP(=O)(O)O)c(=O)n1`, for which the parasite growth, % of DMSO control in experiment [5] was determined as 94% [at 9.64 µM]. The parasite growth remaining, % of DMSO control (lower = more inhibition) in experiment [6] amounted to 103% [at 9.64 µM]. Moreover, the parasite growth, % of control (lower = inhibition) in experiment [7] was 97.9% [at 9.64 µM]. The result in experiment [1], in experiment [2] and in experiment [3] was inactive.
